# In PubChem BioAssay (NCATS):
# Results filed as inconclusive are left out. Where a call stands in place of a potency, no number is given. The source made the active and inactive calls. Calls come from the whole dose curve; as a rule, active = well fitted cell-killing curve with a large enough effect; inconclusive = small, poorly fitted or top-dose-only effect, or effect the other way; inactive = no such curve, though single readings can be large or run the other way.
# Legend:
# [1] = Quantitative High-Throughput drug screen in 47 multiple myeloma cell lines against the NCATS MIPE library collection: XG1_PLB cell viability assay (AID 1919866); details: CellTiter-Glo ATP, 48 h; series mostly up to 45.8 µM; note: nearly all actives have a fitted effect of over 35% in size; note: potency is the fitted concentration of half-maximal effect
# How it was run: (§1)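 Readout: median RLU from CellTiter-Glo after 5 min at room temperature. Preceding step was 48 h drug treatment of 500 cells/well at 37 °C, 5% CO2, with DMSO-only and media-only control wells.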
# [2] = Quantitative High-Throughput drug screen in 47 multiple myeloma cell lines against the NCATS MIPE library collection: VP6_DJ cell viability assay (AID 1919867); details: ATP luminescence, 48 h; series mostly up to 45.8 µM; note: nearly all actives have a fitted effect of over 40% in size
# How it was run: as §1
# [3] = Quantitative High-Throughput drug screen in 47 multiple myeloma cell lines against the NCATS MIPE library collection: PE2_PLB cell viability assay (AID 1919869); details: PE2_PLB myeloma cells viability, ATP luminescence, 48 h; series mostly up to 45.8 µM; note: nearly all actives have a fitted effect of over 35% in size; note: potency is the fitted concentration of half-maximal effect
# How it was run: as §1
# [4] = Quantitative High-Throughput drug screen in 47 multiple myeloma cell lines against the NCATS MIPE library collection: OPM2_DSMZ cell viability assay (AID 1919872); details: OPM2 myeloma viability, CellTiter-Glo ATP luminescence, 48 h; series mostly up to 45.8 µM; note: nearly all actives have a fitted effect of over 30% in size; note: potency is the fitted concentration of half-maximal effect
# How it was run: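 Myeloma cells (500 per well) were exposed to MIPE 4.0 compounds by pin transfer and incubated 48 hours at 37C, 5% CO2. Viability was read as ATP by CellTiter-Glo luminescence, normalised to DMSO (100%) and media-only (0%) wells.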
# [5] = Quantitative High-Throughput drug screen in 47 multiple myeloma cell lines against the NCATS MIPE library collection: KMS28BM_JCRB cell viability assay (AID 1919874); details: CellTiter-Glo ATP, 48 h; series mostly up to 45.8 µM; note: nearly all actives have a fitted effect of over 35% in size; note: potency is the fitted concentration of half-maximal effect
# How it was run: as §1
# [6] = Quantitative High-Throughput drug screen in 47 multiple myeloma cell lines against the NCATS MIPE library collection: UTMC2_PLB cell viability assay (AID 1919868); details: CellTiter-Glo ATP luminescence, 48 h; viability (% of DMSO control): at 45.8 µM (top of the series); note: nearly all actives have a fitted effect of over 55% in size; note: potency is the fitted concentration of half-maximal effect
# How it was run: as §1
# [7] = Quantitative High-Throughput drug screen in 47 multiple myeloma cell lines against the NCATS MIPE library collection: PCM6_Riken cell viability assay (AID 1919870); details: CellTiter-Glo ATP, 48 h; series mostly up to 45.8 µM; note: nearly all actives have a fitted effect of over 30% in size; note: potency is the fitted concentration of half-maximal effect
# How it was run: as §1
# [8] = Quantitative High-Throughput drug screen in 47 multiple myeloma cell lines against the NCATS MIPE library collection: RPMI8226_ATCC cell viability assay (AID 1919871); details: RPMI8226 myeloma viability, CellTiter-Glo ATP luminescence, 48 h; series mostly up to 45.8 µM; note: nearly all actives have a fitted effect of over 30% in size; note: potency is the fitted concentration of half-maximal effect
# How it was run: as §1
# [9] = Quantitative High-Throughput drug screen in 47 multiple myeloma cell lines against the NCATS MIPE library collection: KMS11_JCRBsus cell viability assay (AID 1919873); details: KMS11 myeloma viability, CellTiter-Glo ATP luminescence, 48 h; series mostly up to 45.8 µM; note: nearly all actives have a fitted effect of over 50% in size; note: potency is the fitted concentration of half-maximal effect
# How it was run: as §1
SMILES,Potency [1],Potency [2],Potency [3],Potency [4],Potency [5],Potency [6],Potency [7],Potency [8],Potency [9]
C[C@]12CC[C@@H]3c4ccc(O)cc4CC[C@H]3[C@H]1[C@@H](O)[C@@H](O)[C@H]2O,14.8 µM (active),inactive,inactive,inactive,inactive,,,,
NC1(C(=O)N[C@@H](CCO)c2ccc(Cl)cc2)CCN(c2ncnc3[nH]ccc23)CC1,4.18 µM (active),,5.9 µM (active),13.2 µM (active),0.372 µM (active),0.235 µM (active),5.26 µM (active),6.62 µM (active),
C[C@]12C=CC(=O)C=C1CC[C@@H]1[C@@H]2[C@@H](O)C[C@@]2(C)[C@@H]1CC[C@]2(O)C(=O)CO,inactive,,inactive,inactive,inactive,,inactive,0.187 µM (active),0.0935 µM (active)
Cc1nn(Cc2ccccc2Cl)c(C)c1CN(C)CC(O)COc1ccc(Cl)cc1 (centres undefined),20.9 µM (active),,,inactive,33.2 µM (active),20.9 µM (active),18.7 µM (active),20.9 µM (active),23.5 µM (active)
CCOC(=O)[C@H]1O[C@H]1C(=O)N[C@@H](CC(C)C)C(=O)NCCC(C)C,inactive,,inactive,inactive,inactive,,5.9 µM (active),,inactive
CC[C@H]1OC(=O)[C@H](C)[C@@H](O[C@H]2C[C@@](C)(OC)[C@@H](O)[C@H](C)O2)[C@H](C)[C@@H](O[C@@H]2O[C@H](C)C[C@H](N(C)C)[C@H]2O)[C@](C)(O)C[C@H](C)C(=NOCOCCOC)[C@H](C)[C@@H](O)[C@]1(C)O,inactive,,inactive,inactive,,inactive,inactive,,
CCCCC(F)(F)[C@@]1(O)CC[C@H]2[C@H](CC(=O)[C@@H]2CCCCCCC(=O)O)O1,inactive,,inactive,inactive,inactive,,inactive,,inactive
CNC(=O)[C@H](Cc1ccccc1)NC(=O)[C@H](CC(C)C)[C@H](CSc1cccs1)C(=O)NO,9.35 µM (active),,16.6 µM (active),18.7 µM (active),,,13.2 µM (active),,
COc1ccc(-c2nc3ccc(C4=NNC(=O)CC4C)cc3[nH]2)cc1 (centres undefined),inactive,,inactive,inactive,inactive,,inactive,,inactive
C[C@@]1(C(=O)Nc2ccc(F)nc2)CCCN1c1nc(Nc2cc(C3CC3)[nH]n2)c2cccn2n1,0.0743 µM (active),,11.8 µM (active),7.43 µM (active),0.0372 µM (active),0.0118 µM (active),,,0.0296 µM (active)
CN[C@H]1[C@@H](O[C@@H]2[C@H](O[C@@H]3[C@@H](O)[C@@H](O)[C@@H](N=C(N)N)[C@@H](O)[C@@H]3N=C(N)N)O[C@H](C)[C@@]2(O)C=O)O[C@@H](CO)[C@@H](O)[C@H]1O,inactive,,inactive,inactive,,,inactive,inactive,inactive
CON(C)C(=O)N1N=C(c2cc(F)ccc2F)S[C@]1(CCCN)c1ccccc1,inactive,,inactive,,,inactive,,,inactive
